# Among all 300,000 compounds or so, about 3,600 (1.2%) were called active. The sample as a whole holds a higher share of actives than the screen did. Unmarked numbers belong to inactive results. No stated cut-off is given here; in the data, active means activation above about 30% (passing the limit was not always enough); inconclusive means no clear call, values can overlap the other calls.
# Experiment: Wnt/beta-catenin pathway activators, primary screen, cell-based, plate reader, single point (AID 743398);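 further: 0% = neutral control wells and 100% = positive control wells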
# Conditions: Wnt/beta-catenin reporter cell assay, activator, at 9.35 µM, stronger effect = higher value
row,Structure (SMILES),activation
1,CC(Cc1ccccc1)NCCC(c1ccccc1)c1ccccc1 (stereo not given),42% (active)
2,CC(=O)NC(=O)NC(C)Cc1ccccc1 (stereo not given),-4.37%
3,CC(Cc1ccccc1)NC=O (stereo not given),-1.03%
4,COc1cc(OC)cc(C(=O)NCCN2CCC3(CC2)C(=O)NCN3c2ccccc2)c1,3.07%
5,Brc1ccc2c(c1)CNCc1cnnn1-2,-2.63%
